The values below come from the supplement of paper PMC11732987, “Enantioselective OTUD7B fragment discovery through chemoproteomics screening and high-throughput optimisation” (Communications Chemistry, 2025).

Values without a mark were called inactive.

Holding throughout (experiment): log2 ratio of Biotin-Ahx-Ub-VS probe labelling (fragment/DMSO); higher = less target engagement (more negative = stronger competition), active = hit call of the paper (q ≤ 0.05, log2 ratio ≤ -1)
Details in all cases: compound concentration: 200 uM; treatment time: 3 h

One assay deals with T1, OTUD6B (UniProt Q8N6M0).
T1 sequence (whole entry): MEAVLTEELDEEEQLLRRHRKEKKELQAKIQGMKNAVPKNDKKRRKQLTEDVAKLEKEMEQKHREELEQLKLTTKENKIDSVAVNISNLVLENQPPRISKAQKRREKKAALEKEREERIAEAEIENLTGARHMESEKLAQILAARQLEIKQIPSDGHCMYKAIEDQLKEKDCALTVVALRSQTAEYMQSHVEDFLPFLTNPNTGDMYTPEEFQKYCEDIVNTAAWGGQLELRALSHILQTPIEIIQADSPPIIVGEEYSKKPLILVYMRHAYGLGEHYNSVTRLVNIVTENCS
In outline:
(§1)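 HEK293T lysate in Tris/CHAPS/IGEPAL buffer with protease inhibitors (495 µg per sample) was given fragment at 200 µM or vehicle for 3 h, in triplicate. It then received Biotin-Ahx-Ub-VS at 0.5 µM final for 1 h. Labelled DUBs were NeutrAvidin-enriched, digested with LysC and trypsin, and run by diaPASEF LC-MS/MS. Values are average log2 fragment/vehicle ratios by unpaired t-test on global-median-normalised Spectronaut quantities of proteins with ≥2 unique peptides.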

The next assay addresses T2, OTUD7B (UniProt Q6GQQ9).
T2 sequence (whole entry): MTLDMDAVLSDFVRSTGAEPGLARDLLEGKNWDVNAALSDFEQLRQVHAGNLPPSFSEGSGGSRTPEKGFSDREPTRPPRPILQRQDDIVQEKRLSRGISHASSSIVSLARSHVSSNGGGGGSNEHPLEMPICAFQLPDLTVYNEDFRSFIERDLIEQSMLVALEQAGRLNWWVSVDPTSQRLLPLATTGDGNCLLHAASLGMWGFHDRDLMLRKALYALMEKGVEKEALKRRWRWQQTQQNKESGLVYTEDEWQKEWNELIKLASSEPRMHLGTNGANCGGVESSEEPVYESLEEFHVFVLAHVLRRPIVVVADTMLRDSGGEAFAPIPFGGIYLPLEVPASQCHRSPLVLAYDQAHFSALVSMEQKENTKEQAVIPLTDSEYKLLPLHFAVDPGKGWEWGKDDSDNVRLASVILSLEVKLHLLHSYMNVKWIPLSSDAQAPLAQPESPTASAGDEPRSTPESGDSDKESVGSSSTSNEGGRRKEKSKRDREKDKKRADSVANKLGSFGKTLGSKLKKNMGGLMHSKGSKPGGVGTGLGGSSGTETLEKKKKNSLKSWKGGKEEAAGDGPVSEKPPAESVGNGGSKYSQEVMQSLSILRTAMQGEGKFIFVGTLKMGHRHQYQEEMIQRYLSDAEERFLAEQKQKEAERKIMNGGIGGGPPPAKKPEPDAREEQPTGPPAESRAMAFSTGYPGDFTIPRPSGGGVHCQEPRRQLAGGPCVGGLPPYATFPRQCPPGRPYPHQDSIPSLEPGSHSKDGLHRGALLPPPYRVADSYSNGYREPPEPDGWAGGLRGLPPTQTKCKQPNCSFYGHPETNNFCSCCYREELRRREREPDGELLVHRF
The procedure, abridged:
as §1

The next assay deals with PRPF8 (UniProt Q6P2Q9). In outline: as §1
The target of another assay is T3, PSMD7 (UniProt P51665).
T3 sequence (whole entry): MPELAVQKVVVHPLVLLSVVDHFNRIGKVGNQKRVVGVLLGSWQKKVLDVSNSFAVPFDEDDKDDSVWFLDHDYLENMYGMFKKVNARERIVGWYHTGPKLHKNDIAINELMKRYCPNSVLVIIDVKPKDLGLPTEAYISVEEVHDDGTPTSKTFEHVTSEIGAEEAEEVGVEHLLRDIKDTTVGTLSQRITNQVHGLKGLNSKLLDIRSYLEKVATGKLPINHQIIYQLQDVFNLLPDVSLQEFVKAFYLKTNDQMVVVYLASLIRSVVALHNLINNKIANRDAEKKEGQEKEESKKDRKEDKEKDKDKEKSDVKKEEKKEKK
In outline: as §1

In a further assay the target is UCHL1 (UniProt P09936). The procedure, abridged: as §1
A further assay concerns the target T4, UCHL3 (UniProt P15374).
T4 sequence (whole entry): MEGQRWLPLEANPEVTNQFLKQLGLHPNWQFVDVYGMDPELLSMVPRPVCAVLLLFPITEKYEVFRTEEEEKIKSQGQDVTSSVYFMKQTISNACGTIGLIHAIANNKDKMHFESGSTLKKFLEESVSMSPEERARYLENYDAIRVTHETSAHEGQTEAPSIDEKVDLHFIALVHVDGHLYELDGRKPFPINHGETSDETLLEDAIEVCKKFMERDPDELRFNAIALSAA
The procedure, abridged: as §1

The next assay addresses T5, UCHL5 (UniProt Q9Y5K5).
T5 sequence (whole entry): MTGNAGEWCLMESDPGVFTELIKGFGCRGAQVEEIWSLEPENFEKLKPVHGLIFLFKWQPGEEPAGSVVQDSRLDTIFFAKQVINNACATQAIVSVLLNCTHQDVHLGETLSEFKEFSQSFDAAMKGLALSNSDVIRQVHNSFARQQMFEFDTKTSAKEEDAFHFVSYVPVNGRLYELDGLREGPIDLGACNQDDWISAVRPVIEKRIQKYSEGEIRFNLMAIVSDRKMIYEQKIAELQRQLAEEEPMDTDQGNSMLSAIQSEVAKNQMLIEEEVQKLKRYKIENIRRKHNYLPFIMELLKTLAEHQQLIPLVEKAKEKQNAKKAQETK
The procedure, abridged:
as §1

For another assay, the target named is USP10 (UniProt Q14694). The procedure, abridged: as §1
For the next assay, the target named is T6, USP15 (UniProt Q9Y4E8).
T6 sequence (whole entry): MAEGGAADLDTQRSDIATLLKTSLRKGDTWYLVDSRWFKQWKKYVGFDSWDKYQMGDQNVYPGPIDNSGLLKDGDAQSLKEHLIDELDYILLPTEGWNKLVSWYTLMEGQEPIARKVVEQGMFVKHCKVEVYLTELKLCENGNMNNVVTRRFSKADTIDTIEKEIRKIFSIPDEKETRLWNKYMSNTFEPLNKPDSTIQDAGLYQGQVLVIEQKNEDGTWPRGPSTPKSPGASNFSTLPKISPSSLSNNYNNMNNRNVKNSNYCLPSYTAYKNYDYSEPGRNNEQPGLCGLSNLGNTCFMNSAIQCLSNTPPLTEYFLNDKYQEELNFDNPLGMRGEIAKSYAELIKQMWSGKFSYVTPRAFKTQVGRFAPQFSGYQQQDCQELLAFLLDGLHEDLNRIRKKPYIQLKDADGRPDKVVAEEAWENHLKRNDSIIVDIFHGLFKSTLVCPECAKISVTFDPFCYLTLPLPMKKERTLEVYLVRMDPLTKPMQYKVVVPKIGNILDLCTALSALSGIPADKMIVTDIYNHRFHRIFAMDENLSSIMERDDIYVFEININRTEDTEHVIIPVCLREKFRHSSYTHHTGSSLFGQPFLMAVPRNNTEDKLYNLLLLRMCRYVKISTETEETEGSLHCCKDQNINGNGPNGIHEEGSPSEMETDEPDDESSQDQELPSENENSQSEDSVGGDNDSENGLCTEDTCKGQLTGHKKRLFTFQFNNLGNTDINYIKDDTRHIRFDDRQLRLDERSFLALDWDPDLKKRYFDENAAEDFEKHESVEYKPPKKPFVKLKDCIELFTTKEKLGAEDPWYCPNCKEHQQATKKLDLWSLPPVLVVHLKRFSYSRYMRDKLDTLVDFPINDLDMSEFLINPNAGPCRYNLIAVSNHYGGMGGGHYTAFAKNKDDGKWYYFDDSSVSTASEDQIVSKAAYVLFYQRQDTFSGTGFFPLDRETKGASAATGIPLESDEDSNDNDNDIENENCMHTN
The procedure, abridged: as §1

The target in another assay is USP16 (UniProt Q9Y5T5). The procedure, abridged: as §1
USP16, sequence (Q9Y5T5 whole entry, looked up): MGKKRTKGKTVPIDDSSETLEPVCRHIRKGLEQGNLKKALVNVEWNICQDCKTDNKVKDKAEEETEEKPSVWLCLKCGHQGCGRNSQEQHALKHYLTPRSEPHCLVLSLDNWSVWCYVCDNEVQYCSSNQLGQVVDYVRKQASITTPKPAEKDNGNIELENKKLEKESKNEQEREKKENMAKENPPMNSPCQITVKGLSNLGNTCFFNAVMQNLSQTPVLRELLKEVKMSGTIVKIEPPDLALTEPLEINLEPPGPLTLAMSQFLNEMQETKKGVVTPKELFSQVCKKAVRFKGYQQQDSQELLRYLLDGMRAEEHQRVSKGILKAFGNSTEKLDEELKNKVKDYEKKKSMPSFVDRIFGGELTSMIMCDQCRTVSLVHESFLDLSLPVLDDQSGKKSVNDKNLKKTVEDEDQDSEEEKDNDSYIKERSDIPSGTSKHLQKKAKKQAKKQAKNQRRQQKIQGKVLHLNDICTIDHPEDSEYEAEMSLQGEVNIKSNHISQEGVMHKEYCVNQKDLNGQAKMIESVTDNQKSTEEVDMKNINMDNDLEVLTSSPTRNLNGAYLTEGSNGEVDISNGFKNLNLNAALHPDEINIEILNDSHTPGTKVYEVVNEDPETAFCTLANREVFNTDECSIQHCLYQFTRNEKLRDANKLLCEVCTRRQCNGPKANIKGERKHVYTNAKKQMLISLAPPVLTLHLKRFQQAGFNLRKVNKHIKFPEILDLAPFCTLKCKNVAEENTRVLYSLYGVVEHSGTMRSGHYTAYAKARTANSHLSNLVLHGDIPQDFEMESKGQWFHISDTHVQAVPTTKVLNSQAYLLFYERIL

UCHL1, sequence (P09936 whole entry, looked up): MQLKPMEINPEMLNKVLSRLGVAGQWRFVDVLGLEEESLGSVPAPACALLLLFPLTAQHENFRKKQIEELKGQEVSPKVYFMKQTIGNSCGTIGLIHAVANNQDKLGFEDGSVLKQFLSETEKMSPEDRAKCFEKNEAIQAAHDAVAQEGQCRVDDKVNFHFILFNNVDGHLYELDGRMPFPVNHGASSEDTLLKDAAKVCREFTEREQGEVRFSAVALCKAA
USP10, sequence (Q14694 whole entry): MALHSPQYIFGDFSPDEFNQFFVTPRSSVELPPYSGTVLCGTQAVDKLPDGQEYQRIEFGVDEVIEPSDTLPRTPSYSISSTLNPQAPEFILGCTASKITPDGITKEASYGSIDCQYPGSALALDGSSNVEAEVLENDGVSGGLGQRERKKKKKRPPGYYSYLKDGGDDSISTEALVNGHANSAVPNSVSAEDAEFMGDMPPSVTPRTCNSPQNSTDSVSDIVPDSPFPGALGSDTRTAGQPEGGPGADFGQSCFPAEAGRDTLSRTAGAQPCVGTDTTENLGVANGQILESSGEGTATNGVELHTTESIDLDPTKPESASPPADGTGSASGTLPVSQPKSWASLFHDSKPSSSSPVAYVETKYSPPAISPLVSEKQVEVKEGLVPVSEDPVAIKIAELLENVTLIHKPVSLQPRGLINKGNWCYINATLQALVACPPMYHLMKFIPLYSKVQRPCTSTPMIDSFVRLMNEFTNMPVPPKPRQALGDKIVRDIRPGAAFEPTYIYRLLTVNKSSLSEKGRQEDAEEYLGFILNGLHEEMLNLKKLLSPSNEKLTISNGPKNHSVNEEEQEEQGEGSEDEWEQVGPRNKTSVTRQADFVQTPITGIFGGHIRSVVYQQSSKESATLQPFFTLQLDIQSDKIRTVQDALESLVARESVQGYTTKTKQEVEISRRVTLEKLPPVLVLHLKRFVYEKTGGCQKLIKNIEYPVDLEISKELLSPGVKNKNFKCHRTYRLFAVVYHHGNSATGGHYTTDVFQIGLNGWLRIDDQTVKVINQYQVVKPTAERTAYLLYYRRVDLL

On to `C[C@@H](NC(=O)CCl)c1cccc(C#N)c1`, for which the “log2 ratio of Biotin-Ahx-Ub-VS probe labelling” value with OTUD6B is -0.0614; with OTUD7B it was -1.42 (active); with PRPF8 it was 0.0368; with PSMD7 it was -0.233; with UCHL1, -1.24 (active); in the assay with UCHL3, 0.359. Moreover, the “log2 ratio of Biotin-Ahx-Ub-VS probe labelling” value in the assay with UCHL5 was -0.189; with USP10, -0.103; in the assay with USP15 it was -0.222; in the assay with USP16 it was 0.0341.
